Measurements from PubChem BioAssay (Tox21).
“And” between values parts separate entries of the source, which are not always exact repeats. Equal values may be shown once. Records with an inconclusive call do not appear. The source made the active and inactive calls. Calls come from the whole dose curve; as a rule, active = well fitted cell-killing curve with a large enough effect in the repeat runs; inconclusive = weak or mixed curves, or effect the other way; inactive = flat fitted curve, though single readings scatter.

Assay: cAMP Responsive Elements (CRE) small molecule antagonists, cell-based qHTS assay: qHTS cell viability counter screen (AID 2060913); note: nearly all actives have a fitted effect of over 40% in size
Conditions: CRE-bla HEK293T viability, CellTiter-Glo luminescence, 5 h; series mostly up to 92.4 µM; viability change, negative = cytotoxic: at the top concentration
How it was run: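 Cytotoxicity read in the same wells as the CRE-bla HEK293T antagonist assay: after 3 h compound with 0.25 uM NKH477 final and 2 h beta-lactamase substrate, CellTiter-Glo luminescence measured.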
% is set by controls: 0 for no effect and ±100 for the full control effect; potency is the fitted concentration of half-maximal effect.

Compound	viability change, negative = cytotoxic	Potency
CC1=NN(c2cccc(S(=O)(=O)O)c2)C(=O)C1	1.63% (inactive)	–
CC(C(=O)O)c1ccc(CC2CCCC2=O)cc1 (centres undefined)	-2.16% [at 42.5 µM] (inactive)	–
C#CCOC(=O)[C@@H](C)Oc1ccc(Oc2ncc(Cl)cc2F)cc1	3.96% (inactive)	–
COc1ccccc1OCCNCC(O)COc1cccc2[nH]c3ccccc3c12 (centres undefined)	-10.9% [at 42.5 µM] (inactive)	–
O=C1c2cccc(O)c2C(=O)c2c(O)cc(CO)cc21	-11.5% (inactive)	–
CCN(Cc1cccc(S(=O)(=O)O)c1)c1ccc(C(=C2C=CC(=[N+](CC)Cc3cccc(S(=O)(=O)O)c3)C=C2)c2ccc(O)cc2S(=O)(=O)[O-])cc1	-29.6% [at 42.5 µM] (inactive)	–
O=C1Cc2cc(Cl)ccc2N1	4.44% [at 42.5 µM] (inactive)	–
NC(=O)N(O)[C@@H]1C=C[C@H](Oc2cccc(Oc3ccc(F)cc3)c2)C1	1.73% (inactive)	–
CN1CCN(C2=Nc3cc(F)ccc3Cc3ccccc32)CC1	1.38% [at 42.5 µM] (inactive)	–
O=C1c2c(O)ccc(O)c2C(=O)c2c(NCCNCCO)ccc(NCCNCCO)c21	5.65% [at 42.5 µM] (inactive)	–
O=C(Nc1ccccc1SSc1ccccc1NC(=O)c1ccccc1)c1ccccc1	–	inactive
NS(=O)(=O)c1cc2c(cc1Cl)NC(C(Cl)Cl)NS2(=O)=O (centres undefined)	9.68% [at 42.5 µM] (inactive)	–
C[C@@H]1NC(=O)[C@@H](N)CNC(=O)[C@H](C2CCNC(N)=N2)NC(=O)/C(=C/NC(N)=O)NC(=O)[C@H](CNC(=O)C[C@@H](N)CCCN)NC1=O (some centres undefined)	-0.0663% [at 0.349 µM] (inactive)	–
CCOc1cc(OCC)c(C(=O)CCC(=O)O)cc1OCC	0.827% [at 42.5 µM] (inactive)	–
Nc1ccc(N)c2c1C(=O)c1ccccc1C2=O	-4.86% (inactive)	–
CCCCN(CCO)CCO	0.695% (inactive)	–
Clc1nc2ccccc2s1	-1.37% (inactive)	–
CN(C)[C@@H]1C(=O)C(C(=O)NCN2CCCC2)=C(O)[C@@]2(O)C(=O)C3=C(O)c4c(O)cccc4[C@@](C)(O)C3C[C@@H]12 (some centres undefined)	-6.57% [at 42.5 µM] (inactive)	–
CCCNC(C)(C)COC(=O)c1ccccc1	-3.43% [at 42.5 µM] (inactive)	–
O=S(=O)(O)c1cccc2c(S(=O)(=O)O)cccc12	-3.13% (inactive)	–

Compound	viability change, negative = cytotoxic	Potency
CN(C)c1ccc(C(=C2C=CC(=[N+](C)C)C=C2)c2ccccc2)cc1	–	15.4 µM (active) and 11.9 µM (active) and 10.6 µM (active)
CCCCCCCCN1CCCC1=O	1.2% (inactive)	–
CC(C)[C@H]1CC[C@H](C)C[C@@H]1O	5.85% (inactive)	–
Cc1c(C)n(CCN(C)C)c2ccc(C(=O)OCCN(C)C)cc12	-0.195% [at 42.5 µM] (inactive)	–
COc1cc(N)ccc1C	-4.79% (inactive)	–
CC(C)C/C=C(\C=O)c1ccccc1	-22.3% (inactive)	–
CCCCCCCCCCCCCC[n+]1ccccc1	–	48.6 µM (active)
Cc1cccc(OCC(O)CNC(C)(C)C)c1C (centres undefined)	10.6% [at 42.5 µM] (inactive)	–
O=C1CCC/C=C\CCCCCCCCCC1	9.97% (inactive)	–
CCOC(=O)C1=C(C)NC(C)=C(C(=O)OCC)C1c1ccccc1/C=C/C(=O)OC(C)(C)C	-5.42% [at 42.5 µM] (inactive)	–
N[C@@H](COP(=O)(O)O)C(=O)O	4.6% [at 18.9 µM] (inactive)	–
COc1cccc(O)c1O	10.1% (inactive)	–
CC(C)OC(=O)COc1ccc(Cl)cc1Cl	-0.147% (inactive)	–
CCCCOC(=O)C(C)OC(=O)CCC (centres undefined)	0.793% (inactive)	–
CCOCCOC(=O)/C=C/c1ccc(OC)cc1	3% [at 42.5 µM] (inactive)	–
CCCCCCCCCCCC(=O)NCCCN(C)C	–	61.1 µM (active)
COC(=O)CC(=O)OC	–	inactive
CC1(C)CC(O)CC(C)(C)N1[O]	-1.94% (inactive)	–
SC1CCCCC1	-5.15% (inactive)	–
